From PubChem BioAssay
Activity calls are given as the source filed them.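 How the source made its calls, unless noted: active means inhibition at or above 50% at 10 µM; inactive means inhibition below 50%.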

Assays:
[1] = inhibitors of TNFa-induced NFkB p65 translocation, primary screen, imaging, HUVEC, MLSMR starter and 10KST1 sets (AID 438;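 active means inhibition above 20% together with a positive visual image hit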;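 further: compound added about 3h40 before a 20 min TNFalpha stimulation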;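 on inhibition: signal is the nuclear over cytoplasmic p65 intensity ratio per well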); details: HUVEC TNFa-induced p65 nuclear translocation; cell count: measured here: nuclei count (cytotoxicity indicator), at 2.08 µM; inhibition: at 2 µM, stronger effect = higher value, 0% TNFa-plus-vehicle, 100% no-TNFa wells
[2] = inhibitors of mutant huntingtin aggregation, primary screen, imaging, exon1htt(103Q)mCFP cells, high-content imaging (AID 483;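 active means visual image review flags a hit and inhibition of aggregation exceeds 20%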;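 further: compound exposure lasted 3 days before fixation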;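 on nuclei count: percent of the per-plate median nuclei count of sample wells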); details: exon1htt(103Q)mCFP cell line, aggregate imaging, at 2 µM; inhibition of aggregation: stronger effect = higher value; nuclei count: measured here: cell count, toxicity
[3] = inhibitors of E-selectin induction by TNFa, primary screen, imaging, HUVEC, immunofluorescence, MLSMR starter and 10KST1 sets (AID 487;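 active means visually confirmed hit in the image check and inhibition above 20%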;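 on inhibition: signal is fraction of cell area covered by stained E-selectin grains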;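 on nuclei count: 100% = median nuclei count of all wells on the same plate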); details: HUVEC TNFalpha-induced E-selectin immunofluorescence imaging, at 2 µM; inhibition: stronger effect = higher value; nuclei count: measured here: cell number, toxicity
[4] = target: Voltage-gated potassium channel subunit beta-2 (Rattus norvegicus) (UniProt P62483); experiment: KvBeta enzyme negative modulators, primary screen, biochemical, NADPH fluorescence (AID 622;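 active means fluorescence slope higher than the sample average by over 3 SD, cut at about -0.22 in these data, passing the limit was not always enough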;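 further: slope of raw intensity against log time taken from 70 to 1610 s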); details: recombinant KvBeta, 4-cyanobenzaldehyde reduction, at 10 µM, stronger effect = higher value
Voltage-gated potassium channel subunit beta-2 (Rattus norvegicus), sequence (P62483 whole entry, looked up): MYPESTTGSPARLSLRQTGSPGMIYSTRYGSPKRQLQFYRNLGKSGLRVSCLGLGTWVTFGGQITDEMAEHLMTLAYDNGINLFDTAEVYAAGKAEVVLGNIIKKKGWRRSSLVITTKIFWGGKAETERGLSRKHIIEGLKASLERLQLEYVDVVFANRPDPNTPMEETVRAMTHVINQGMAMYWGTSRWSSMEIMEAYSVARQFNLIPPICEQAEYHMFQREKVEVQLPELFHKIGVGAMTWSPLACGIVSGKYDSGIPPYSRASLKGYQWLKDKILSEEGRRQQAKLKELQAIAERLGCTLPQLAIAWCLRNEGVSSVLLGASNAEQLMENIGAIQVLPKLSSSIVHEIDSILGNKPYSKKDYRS

[5] = target: Voltage-gated potassium channel subunit beta-2 (Rattus norvegicus) (UniProt P62483); experiment: KvBeta positive modulators, primary screen, biochemical, NADPH fluorescence (AID 623;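 active means NADPH fluorescence slope more negative than the mean of all samples by about 3 SD, 99.7% confidence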;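 further: fluorescence intensity change per second fitted from 20 to 320 s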); details: Recombinant KvBeta, NADPH fluorescence decrease slope, 10 min; at 10 µM; stronger effect = lower value
[6] = target: Alpha-2C adrenergic receptor (Homo sapiens) (UniProt P18825); experiment: modulators of alpha2C/GIRK thallium flux, primary screen, cell-based, HEK293 alpha2C/GIRK1/2 (AID 624;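 active means fluorescence slope after compound addition differing from the mean of all screened samples at 99.7% confidence, in either direction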;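 further: slope of fluorescence ratio to pre-addition baseline per second over 15 to 24 s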); details: thallium flux BTC fluorescence, at 10 µM, actives lie on both sides
Alpha-2C adrenergic receptor (Homo sapiens), sequence (P18825 whole entry, looked up): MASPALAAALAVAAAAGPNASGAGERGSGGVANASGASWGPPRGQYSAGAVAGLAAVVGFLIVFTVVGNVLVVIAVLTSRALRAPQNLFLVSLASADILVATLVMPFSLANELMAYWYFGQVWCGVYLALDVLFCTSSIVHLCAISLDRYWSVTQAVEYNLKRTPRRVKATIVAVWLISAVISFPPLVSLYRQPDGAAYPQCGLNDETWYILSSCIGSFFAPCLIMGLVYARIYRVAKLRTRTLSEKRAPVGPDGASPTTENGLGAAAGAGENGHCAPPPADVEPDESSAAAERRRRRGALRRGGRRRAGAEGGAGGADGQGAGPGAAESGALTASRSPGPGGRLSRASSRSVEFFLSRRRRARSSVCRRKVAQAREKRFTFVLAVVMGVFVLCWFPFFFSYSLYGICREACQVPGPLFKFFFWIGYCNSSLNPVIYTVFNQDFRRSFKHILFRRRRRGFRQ

[7] = inhibitors of Sendai virus-induced IRF3 signaling, primary screen, TLR/RLR signaling modifier project, cell-based, Sendai virus stimulus, luciferase, 10K MLSCN set (AID 602276); details: HEK293 RL24 IRF3 luciferase reporter, at 10 µM, stronger effect = higher value;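 further: firefly luciferase from ISG56 promoter only with Renilla not read in this screen; 0% = Sendai virus plus DMSO and 100% = medium plus DMSO without virus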
[8] = inhibitors of poly I:C-induced TLR3 signaling, primary screen, cell-based, poly I:C stimulus, luciferase, 10K MLSCN set (AID 602277;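 active means inhibition of the reporter signal at or above 50%; inactive means inhibition below 50%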); details: HEK293-TLR3 RL24 IRF3 luciferase reporter, at 10 µM, stronger effect = higher value

SMILES | cell count [1] | inhibition [1] | inhibition of aggregation [2] | nuclei count [2] [%] | inhibition [3] | nuclei count [3] [%] | fluorescence slope [4] | NADPH fluorescence slope [5] | slope [6] | inhibition [7] | inhibition [8]
O=C(NC12CC3CC(CC(C3)C1)C2)N1CCN(C(=O)C2CCCO2)CC1 (stereo not drawn) | 434 | -10.3% (inactive) | -18.6% (inactive) | 100 | -186% (inactive) | 0.2 | -0.392 (inactive) | -7.1e-05 (inactive) | 0.00603 (inactive) | 18% (inactive) | 11.1% (inactive)
O=C(Nc1ccc(N2CCCC2)cc1)c1cccc(F)c1 | 694 | 1.6% (inactive) | 24.1% (inactive) | 94.5 | -83.5% (inactive) | 148 | -0.436 (inactive) | 7e-06 (inactive) | 0.0066 (inactive) | 11.4% (inactive) | -67.8% (inactive)
O=C(CCn1c(=O)oc2ccccc21)NCc1ccco1 | 686 | -5.9% (inactive) | -10% (inactive) | 104 | -32.5% (inactive) | 127 | -0.598 (inactive) | -5.1e-05 (inactive) | 0.00749 (inactive) | -5.54% (inactive) | 6.8% (inactive)
CC12CN3CC(C)(CN(C1)C3c1ccc(Cl)cc1Cl)C2=O (stereo not drawn) | 849 | -4.6% (inactive) | -26.4% (inactive) | 123 | -21.6% (inactive) | 121 | -0.557 (inactive) | -1.9e-05 (inactive) | 0.00699 (inactive) | 1.89% (inactive) | 28.2% (inactive)
O=C(Nc1ncnc2sc3c(c12)CCC3)c1ccco1 | 289 | -1.6% (inactive) | 0.8% (inactive) | 75.8 | -12.5% (inactive) | 118 | -0.327 (inactive) | -4.2e-05 (inactive) | 0.00564 (inactive) | -7.87% (inactive) | -0.691% (inactive)
CCn1ncc(Cl)c1C(=O)Nc1ccncc1 | 587 | -6.1% (inactive) | -21.9% (inactive) | 56.2 | -41% (inactive) | 101 | -0.577 (inactive) | -5.6e-05 (inactive) | 0.00342 (inactive) | 3.99% (inactive) | -1.03% (inactive)
O=C(CCn1c(=O)oc2ccccc21)N1CCN(c2ccccc2Cl)CC1 | 570 | 3.9% (inactive) | -52.3% (inactive) | 22.3 | 26.9% (inactive) | 81.9 | -0.379 (inactive) | -2e-05 (inactive) | 0.0037 (inactive) | 49.8% (inactive) | 19.6% (inactive)
CCOC(=O)c1sc(NC(=O)CSc2nnc3c4ccccc4n(CC)c3n2)nc1C | 478 | 1.6% (inactive) | 6.7% (inactive) | 106 | -6.3% (inactive) | 110 | -0.333 (inactive) | -1.9e-05 (inactive) | 0.00568 (inactive) | -6.56% (inactive) | 7.93% (inactive)
COc1ccc(CCN2CC(O)=C(c3nc4ccccc4c(=O)[nH]3)C2=N)cc1OC | 642 | -0.8% (inactive) | -7.4% (inactive) | 83.2 | -35.6% (inactive) | 98.6 | -0.489 (inactive) | -1e-06 (inactive) | 0.00682 (inactive) | 2.39% (inactive) | 7.15% (inactive)
COc1ccc(C(=O)Nc2nncs2)c(OC)c1 | 746 | 7.5% (inactive) | -7.4% (inactive) | 27 | -98.6% (inactive) | 111 | -0.631 (inactive) | 3.8e-06 (inactive) | 0.00588 (inactive) | -22.9% (inactive) | -48.7% (inactive)
COc1cc(SC)ccc1C(=O)Nc1ccon1 | 461 | -10.3% (inactive) | -0.3% (inactive) | 93 | 20.1% (inactive) | 91.2 | -0.608 (inactive) | 2.8e-05 (inactive) | 0.00729 (inactive) | -57.7% (inactive) | -144% (inactive)
Cn1c(SCC(=O)c2cc3ccccc3o2)nnc1-c1ccccc1 | 621 | 8% (inactive) | -8.5% (inactive) | 66 | -44.5% (inactive) | 106 | -0.527 (inactive) | -2.6e-05 (inactive) | 0.00718 (inactive) | 10.2% (inactive) | 16.3% (inactive)
O=C(O)C1CCCN1C(=O)c1cccs1 (stereo not drawn) | 367 | -18.4% (inactive) | -4.2% (inactive) | 105 | -53% (inactive) | 117 | -0.487 (inactive) | -7.9e-05 (inactive) | 0.00489 (inactive) | 5.87% (inactive) | 10.7% (inactive)
Cc1cccc(C2CC(c3ccccc3)Nc3nc(N)nn32)c1 (stereo not drawn) | 626 | -3.4% (inactive) | 7.7% (inactive) | 114 | -47.9% (inactive) | 120 | -0.517 (inactive) | -5.7e-06 (inactive) | 0.00697 (inactive) | 9.21% (inactive) | 18.7% (inactive)
O=C(CSc1ccc2nnc(-c3ccccc3)n2n1)N1CCN(c2ccccc2)CC1 | 616 | 0.3% (inactive) | 9.9% (inactive) | 110 | -34.8% (inactive) | 111 | -0.592 (inactive) | -3.7e-05 (inactive) | 0.00674 (inactive) | -9.77% (inactive) | 3.8% (inactive)
COc1ccc(NC(=O)COc2ccccc2)c(OC)c1 | 404 | 8.8% (inactive) | -15.2% (inactive) | 106 | 1.1% (inactive) | 108 | -0.418 (inactive) | -4.6e-05 (inactive) | 0.00449 (inactive) | -32.8% (inactive) | -89.1% (inactive)
Cc1ccccc1-c1nc(CS(=O)(=O)CC(=O)NCc2ccc3c(c2)OCO3)c(C)o1 | 676 | -0.6% (inactive) | -60.8% (inactive) | 115 | -6.5% (inactive) | 110 | -0.497 (inactive) | -2.5e-05 (inactive) | 0.0071 (inactive) | 24.2% (inactive) | 17% (inactive)
CCCc1cc(C(=O)Nc2sc3c(c2C#N)CCC3)no1 | 633 | -2.9% (inactive) | 11.9% (inactive) | 95.8 | -34.8% (inactive) | 116 | -0.568 (inactive) | -2.8e-05 (inactive) | 0.00643 (inactive) | 7.08% (inactive) | 10.9% (inactive)
COc1ccc(N2CCN(Cc3cc(=O)oc4cc(C)c(Cl)c(C)c34)CC2)cc1 | 604 | 0.3% (inactive) | 8.9% (inactive) | 104 | 19% (inactive) | 93.1 | -0.388 (inactive) | 1.5e-05 (inactive) | 0.00505 (inactive) | 17.9% (inactive) | 12% (inactive)
CCOC(=O)c1ccc(N2Cc3cc(C)c(C)cc3C2)cc1O | 744 | 2.9% (inactive) | 6.2% (inactive) | 92.7 | -36.2% (inactive) | 119 | -0.457 (inactive) | -1.3e-05 (inactive) | 0.00595 (inactive) | -26.7% (inactive) | -52.7% (inactive)
O=C1c2ccccc2C(Nc2ccc3c(c2)OCCO3)N1Cc1ccc2c(c1)OCO2 (stereo not drawn) | 597 | 3.4% (inactive) | -2.8% (inactive) | 102 | -14.2% (inactive) | 106 | -0.553 (inactive) | -5e-05 (inactive) | 0.00464 (inactive) | 3.99% (inactive) | 50.1% (active)
COc1cc(Br)cc(/C=N/c2ncn[nH]2)c1O | 376 | -8.7% (inactive) | -2.5% (inactive) | 101 | -35% (inactive) | 117 | -0.467 (inactive) | 7.7e-05 (inactive) | 0.00616 (inactive) | 12.8% (inactive) | 24.8% (inactive)
CCc1nc(C)ccc1OCC(=O)O | 332 | 1% (inactive) | -30% (inactive) | 89.2 | 9.9% (inactive) | 102 | -0.459 (inactive) | -6.3e-05 (inactive) | 0.00578 (inactive) | -11.9% (inactive) | -14.7% (inactive)
CCOC(=O)c1[nH]c(CSc2nnc(-c3ccc(OC)cc3)o2)c(C(=O)OCC)c1C | 609 | 1.4% (inactive) | -12.6% (inactive) | 124 | -39.2% (inactive) | 119 | -0.304 (inactive) | -5.8e-05 (inactive) | 0.00625 (inactive) | 7.64% (inactive) | 24.1% (inactive)
O=C1NC(c2cccnc2)C(C(=O)c2cccs2)C(O)(C(F)(F)F)N1 (stereo not drawn) | 506 | -0.3% (inactive) | 5% (inactive) | 104 | 40.4% (inactive) | 119 | -0.363 (inactive) | -3.5e-05 (inactive) | 0.00436 (inactive) | -6.6% (inactive) | -5.31% (inactive)
Cc1cc(C(=O)NCc2cccnc2)no1 | 337 | 4.2% (inactive) | 6.9% (inactive) | 105 | 7.8% (inactive) | 102 | -0.5 (inactive) | -8.2e-06 (inactive) | 0.00709 (inactive) | 11.1% (inactive) | 14.3% (inactive)
CCOC(=O)c1ccc(NCc2nc3ccccc3[nH]2)cc1 | 670 | -7.9% (inactive) | -14.3% (inactive) | 102 | -46% (inactive) | 126 | -0.558 (inactive) | 2.8e-05 (inactive) | 0.00739 (inactive) | -76.1% (inactive) | -152% (inactive)
c1ccc2c(c1)sc1nnnn12 | 375 | -2.1% (inactive) | -24.6% (inactive) | 112 | -109% (inactive) | 115 | -0.555 (inactive) | -7.2e-05 (inactive) | 0.00357 (inactive) | 18% (inactive) | 27.2% (inactive)
